{"source": "PubChem BioAssay (NCATS)", "note": "Inconclusive results are not listed. Values without a mark were called inactive. Activity calls are given as the source filed them. The call rests on the fitted dose curve; in most records, active means well fitted inhibition curve with a large enough effect; inconclusive means small, poorly fitted or top-dose-only effect; inactive means flat fitted curve, though single readings scatter. Potency means the concentration at half of the fitted maximal effect."}
{"test_system": "DIV30", "test": "qHTS profiling for inhibitors of Plasmodium falciparum proliferation (AID 504749); further: nearly all actives have a fitted effect of over 60% in size;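 on activity, negative = inhibition: 0% = DMSO vehicle and full inhibition = artemisinin control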", "conditions": "P. falciparum in erythrocytes, SYBR Green DNA, 72 h; series mostly up to 28.7 µM; activity, negative = inhibition: at the top concentration", "procedure,_shortened": "(§1)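 P. falciparum-infected erythrocytes (0.3% parasitemia, 2.5% hematocrit final) were exposed to compounds for 72 h at 37 C in 5% CO2, then lysed with SYBR Green buffer overnight at room temperature; parasite DNA fluorescence was normalized to artemisinin and DMSO controls.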", "units": {"activity, negative = inhibition": "%"}}
{"smiles": "COCCOC(=O)C1=C(C)NC(C)=C(C(=O)OC(C)C)C1c1cccc([N+](=O)[O-])c1", "note": "(centres undefined)", "Potency": "12 µM (active)"}
{"smiles": "CNC1(C)C2CCC(C2)C1(C)C", "note": "(centres undefined)", "activity, negative = inhibition": -7.29}
{"smiles": "CN1C[C@H](C(=O)N[C@]2(C)O[C@@]3(O)[C@@H]4CCCN4C(=O)[C@H](Cc4ccccc4)N3C2=O)C[C@@H]2c3cccc4[nH]cc(c34)C[C@H]21", "Potency": "0.757 µM (active)"}
{"smiles": "CCCC(C(=O)OCCN(CC)CC)(c1ccccc1)c1ccccc1", "Potency": "13.5 µM (active)"}
{"smiles": "Brc1c(NC2=NCCN2)ccc2nccnc12", "activity, negative = inhibition": -19.9}
{"smiles": "CCCCCCCC/C=C\\CCCCCCCC(=O)NCc1ccc(O)c(OC)c1", "activity, negative = inhibition": 4.42}
{"smiles": "CC1=C(C)C(=O)C(CCCCC#CCCCC#CCO)=C(C)C1=O", "Potency": "7.57 µM (active)"}
{"smiles": "NC(=Nc1ccccc1)Nc1ccccc1", "activity, negative = inhibition": -15.2}
{"smiles": "CN(C)C/C=C(/c1ccc(Br)cc1)c1cccnc1", "activity, negative = inhibition": -20.9}
{"smiles": "CC1=NS(=O)(=O)c2cc(Cl)ccc2N1", "activity, negative = inhibition": -1.61}
{"smiles": "CC(C)[N+](C)(CCOC(=O)C1c2ccccc2Oc2ccccc21)C(C)C", "activity, negative = inhibition": -8.81}
{"smiles": "O=C1CC2(CCCC2)CC(=O)N1CCCCN1CCN(c2ncccn2)CC1", "activity, negative = inhibition": -16.5}
{"test_system": "Dd2", "test": "qHTS profiling for inhibitors of Plasmodium falciparum proliferation (AID 504749); further: nearly all actives have a fitted effect of over 60% in size;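 on activity, negative = inhibition: 0% = DMSO vehicle and full inhibition = artemisinin control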", "conditions": "P. falciparum in erythrocytes, SYBR Green DNA, 72 h; series mostly up to 28.7 µM; activity, negative = inhibition: at the top concentration", "procedure,_shortened": "as §1"}
{"smiles": "CNCCC(Oc1ccccc1OC)c1ccccc1", "note": "(centres undefined)", "Potency": "6.31 µM (active)"}
{"smiles": "CCC(=O)c1ccc2c(c1)N(CCCN(C)C)c1ccccc1S2", "Potency": "7.94 µM (active)"}
{"smiles": "c1cc(CN2CCCCC2)cc(OCCCNc2nc3ccccc3s2)c1", "Potency": "6.31 µM (active)"}
{"smiles": "CN(C)CCCN1c2ccccc2Sc2ccccc21", "Potency": "3.16 µM (active)"}
{"smiles": "CN(C)CC[C@@H](c1ccc(Br)cc1)c1ccccn1", "Potency": "2.51 µM (active)"}
{"smiles": "CCCC(C(=O)OCCN(CC)CC)(c1ccccc1)c1ccccc1", "Potency": "14.1 µM (active)"}
{"smiles": "CN(C)CCN(Cc1cccs1)c1ccccn1", "Potency": "3.98 µM (active)"}
{"smiles": "CC(=O)[C@]1(O)Cc2c(O)c3c(c(O)c2[C@@H](O[C@H]2C[C@H](N)[C@H](O)[C@H](C)O2)C1)C(=O)c1ccccc1C3=O", "Potency": "0.158 µM (active)"}
{"smiles": "Brc1c(NC2=NCCN2)ccc2nccnc12", "activity, negative = inhibition": "-26.1%"}
{"smiles": "COCCCC/C(=N\\OCCN)c1ccc(C(F)(F)F)cc1", "Potency": "7.94 µM (active)"}
{"smiles": "C=CCc1ccccc1OCC(O)CNC(C)C", "note": "(centres undefined)", "Potency": "7.94 µM (active)"}
{"smiles": "CCCCCCCC/C=C\\CCCCCCCC(=O)NCc1ccc(O)c(OC)c1", "Potency": "14.1 µM (active)"}
{"smiles": "CC(C)(C)c1ccc(C(=O)CCCN2CCC(OC(c3ccccc3)c3ccccc3)CC2)cc1", "Potency": "10 µM (active)"}
{"smiles": "CCN(CC)CCNC(=O)c1cc(S(C)(=O)=O)ccc1OC", "activity, negative = inhibition": "8% [at 12.8 µM]"}
{"smiles": "CN(C)C/C=C(/c1ccc(Br)cc1)c1cccnc1", "Potency": "12.6 µM (active)"}
{"smiles": "O=C1NCN(c2ccccc2)C12CCN(CCCC(c1ccc(F)cc1)c1ccc(F)cc1)CC2", "Potency": "5.01 µM (active)"}
{"smiles": "CN(C)CC/C=C1\\c2ccccc2COc2ccccc21", "Potency": "8.91 µM (active)"}
{"smiles": "COc1cc(C(=O)OCCCN2CCCN(CCCOC(=O)c3cc(OC)c(OC)c(OC)c3)CC2)cc(OC)c1OC", "Potency": "12.6 µM (active)"}
{"smiles": "O=C1CC2(CCCC2)CC(=O)N1CCCCN1CCN(c2ncccn2)CC1", "activity, negative = inhibition": "-6.12%"}
{"smiles": "O=C(CCCN1CCC(O)(c2cccc(C(F)(F)F)c2)CC1)c1ccc(F)cc1", "Potency": "5.62 µM (active)"}
{"smiles": "COc1ccc(CCN(C)CCCC(C#N)(c2cc(OC)c(OC)c(OC)c2)C(C)C)cc1OC", "note": "(centres undefined)", "Potency": "5.62 µM (active)"}
{"test_system": "ECU", "test": "qHTS profiling for inhibitors of Plasmodium falciparum proliferation (AID 504749); further: nearly all actives have a fitted effect of over 60% in size;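 on activity, negative = inhibition: 0% = DMSO vehicle and full inhibition = artemisinin control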", "conditions": "P. falciparum in erythrocytes, SYBR Green DNA, 72 h; series mostly up to 28.7 µM; activity, negative = inhibition: at the top concentration", "procedure,_shortened": "as §1"}
{"smiles": "CC(C)COCC(CN(Cc1ccccc1)c1ccccc1)N1CCCC1", "note": "(centres undefined)", "activity, negative = inhibition": "4.05%"}
{"smiles": "CCC(=O)c1ccc2c(c1)N(CCCN(C)C)c1ccccc1S2", "activity, negative = inhibition": "-25.3%"}
{"smiles": "CNC1(C)C2CCC(C2)C1(C)C", "note": "(centres undefined)", "activity, negative = inhibition": "1.34%"}
{"smiles": "CN(C)CCCN1c2ccccc2Sc2ccccc21", "activity, negative = inhibition": "-11.5% [at 12.8 µM]"}
{"smiles": "Cc1nc2ccccn2c(=O)c1CCN1CCC(C(=O)c2ccc(F)cc2)CC1", "activity, negative = inhibition": "-0.352%"}
{"smiles": "CN(C)CC[C@@H](c1ccc(Br)cc1)c1ccccn1", "activity, negative = inhibition": "-20%"}
{"smiles": "COc1ccc(CN(CCN(C)C)c2ccccn2)cc1", "activity, negative = inhibition": "-8.08%"}
{"smiles": "CCCC(C(=O)OCCN(CC)CC)(c1ccccc1)c1ccccc1", "Potency": "10 µM (active)"}
{"smiles": "CN(C)CCN(Cc1cccs1)c1ccccn1", "activity, negative = inhibition": "-23.6%"}
{"smiles": "CC(=O)[C@]1(O)Cc2c(O)c3c(c(O)c2[C@@H](O[C@H]2C[C@H](N)[C@H](O)[C@H](C)O2)C1)C(=O)c1ccccc1C3=O", "Potency": "7.94 µM (active)"}
{"smiles": "Fc1ccc(C(c2ccc(F)cc2)N2CCN(C/C=C/c3ccccc3)CC2)cc1", "Potency": "11.2 µM (active)"}
{"smiles": "CN(C)CCCN1c2ccccc2Sc2ccc(C(F)(F)F)cc21", "Potency": "12.6 µM (active)"}
{"smiles": "CN(C(=O)CCCOc1ccc2[nH]c(=O)ccc2c1)C1CCCCC1", "activity, negative = inhibition": "-14.3%"}
{"smiles": "CCN(CC)CCNC(=O)c1cc(S(C)(=O)=O)ccc1OC", "activity, negative = inhibition": "-2.09% [at 12.8 µM]"}
{"smiles": "CC1=C(C)C(=O)C(CCCCC#CCCCC#CCO)=C(C)C1=O", "Potency": "2.82 µM (active)"}
{"smiles": "NC(=Nc1ccccc1)Nc1ccccc1", "activity, negative = inhibition": "-12.9%"}
{"smiles": "CC1=NS(=O)(=O)c2cc(Cl)ccc2N1", "activity, negative = inhibition": "-0.613%"}
{"smiles": "O=C1NCN(c2ccccc2)C12CCN(CCCC(c1ccc(F)cc1)c1ccc(F)cc1)CC2", "Potency": "5.62 µM (active)"}
{"smiles": "CN(C)CC/C=C1\\c2ccccc2COc2ccccc21", "activity, negative = inhibition": "-19.9%"}
{"smiles": "COc1cc(C(=O)OCCCN2CCCN(CCCOC(=O)c3cc(OC)c(OC)c(OC)c3)CC2)cc(OC)c1OC", "Potency": "8.91 µM (active)"}
{"smiles": "O=C(CCCN1CCC(O)(c2cccc(C(F)(F)F)c2)CC1)c1ccc(F)cc1", "Potency": "2.24 µM (active)"}
